Results filed as inconclusive are left out. A call without a number means that no potency is given here. The source made the active and inactive calls. Calls follow the shape of the dose curve; as a rule, active = well fitted activation curve with a large enough effect; inconclusive = small, poorly fitted or top-dose-only effect; inactive = no such curve, though single readings can be large or run the other way.
Test: qHTS Assay for NPC1 Promoter Activators: Hit Validation Using Renila Luciferase Read-Out for NPC1
Conditions: Huh7 NPC1 promoter-luciferase reporter, luminescence, 24 h; series mostly up to 76.9 µM
Method in brief: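 Huh7 cells stably carrying NPC promoter-luciferase reporter, exposed to compound for 24 h at 37 deg C. Luminescence read 10 min after adding luciferase detection reagent at room temperature.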
Potency is read from the fitted curve at half-maximal effect.

| Compound | Potency |
| --- | --- |
| Cc1ccc(C(=O)Nc2ccc(N3CCN(C)CC3)nc2)cc1 | inactive |
| Cc1noc(/C=C/N(C)C)c1S(=O)(=O)N1CCCC(C(=O)N2CCCCC2)C1 (centres undefined) | inactive |
| Cc1ccc(C2C3=C(CC(C)(C)CC3=O)N(CCN3CCOCC3)C3=C2C(=O)CC(C)(C)C3)cc1 | 16.4 µM (active) |
| NC(=O)C1(NC(=O)[C@@H]2CC3(CC(c4cccc(NC(=O)[C@@H]5CCC(=O)N5)c4)=NO3)CN2C(=O)c2ccccc2)CC1 (some centres undefined) | inactive |
| COc1cccc(NC(=O)CN2C(=O)CSc3ccc(S(=O)(=O)N4CCC(C)CC4)cc32)c1 | inactive |
| CC(Sc1ncnc2c1cnn2-c1ccccc1)C(=O)Nc1ccc(N2CCOCC2)cc1 (centres undefined) | inactive |
| CCC1CCCCN1CCCNC(=O)c1ccc2nc(N3CCCCC3)sc2c1 (centres undefined) | inactive |
| CCOc1cc(C2C(C#N)=C(N)Oc3n[nH]c(C)c32)ccc1OCCN1CCOCC1 (centres undefined) | inactive |
| C=CCc1ccc(OCCOCCNCCOC)c(OC)c1 | inactive |
| O=CN1CCN(C(=O)c2ccccc2Cl)CC1 | inactive |
| Cc1ccc(NC(=O)NC(=O)c2ccccc2)cc1F | inactive |
| CN(C)C(CNC(=O)CNC(=O)c1ccc2ccccc2c1)c1ccccc1 (centres undefined) | inactive |
| COC(=O)c1ccccc1NC(=O)c1cc(-c2cccs2)on1 | inactive |
| COc1ccccc1C(=O)Nc1nnc(SCC(=O)NC2CCCC2)s1 | inactive |
| O=C(C[N+]1(CC#Cc2ccccc2)CCCCC1)c1ccccc1 | inactive |
| Cc1cc(C)cc(N(CC(=O)NC2CCCC2)C(=O)CNC(=O)c2ccco2)c1 | inactive |
| Cc1c(C(O)CN2CCN(Cc3ccc4c(c3)OCO4)CC2)c2ccccc2n1C (centres undefined) | inactive |
| CCC(=O)NC(=S)Nc1ccc(N2CCOCC2)cc1 | inactive |
| COc1ccc(NC(=O)CN(C)C(=O)c2ccc(=O)[nH]c2)cc1 | inactive |
| CC1CCc2sc(C(=O)NNC(=S)NC3CC3)cc2C1 (centres undefined) | inactive |

| Compound | Potency |
| --- | --- |
| COc1ccc(OC)c(S(=O)(=O)N2CCN3CCCC3C2)c1 (centres undefined) | 32.8 µM (active) |
| COCCSc1ncnc2c1oc1nc3c(cc12)COC(C)(C)C3 | inactive |
| CC(C)(C)C(=O)N/C(N)=N/c1nc2ccccc2o1 | inactive |
| Cc1ccc(S(=O)(=O)/N=C2\C=C(Nc3cccc(C(=O)O)c3)C(=O)c3ccccc32)cc1 | inactive |
| COc1ccc(-c2csc(Nc3ncccn3)n2)cc1C | inactive |
| COc1ccccc1N(C(=O)c1snc(C(N)=O)c1N)C(C(=O)NC1CCCCC1)c1cccc(OC)c1OC (centres undefined) | 11.6 µM (active) |
| CCC(=O)Nc1cc(-c2cc3ccccc3oc2=O)ccc1OC | inactive |
| CC(C)C(NC(=O)c1ccc([N+](=O)[O-])cc1Cl)C(=O)N1CCCC1 (centres undefined) | inactive |
| Cc1ccc(S(=O)(=O)N2CCN(c3cnn(C)c(=O)c3Cl)CC2)cc1 | inactive |
| O=C(NCCc1c[nH]c2ccccc12)C(=O)NCC(c1ccco1)N1CCN(c2ccccc2F)CC1 (centres undefined) | inactive |
| NC(=O)COC(=O)c1ccc2noc(-c3ccccc3)c2c1 | inactive |
| O=C(O)C1=CC[C@@H](c2ccc(Cl)cc2)N(S(=O)(=O)c2ccc(Cl)cc2)[C@H]1c1ccccc1 | 14.6 µM (active) |
| Cc1ccc(CNC(=O)Nc2ccc(C)cc2)cc1 | inactive |
| O=C(CCN1C(=O)c2ccccc2C1=O)Nc1ccc(-c2nc3ccccc3s2)cc1 | inactive |
| N#C/C(=N\Nc1ccc(Cl)cc1)C(=N)N1CCCCC1 | inactive |
| CCN(CC)S(=O)(=O)c1ccc(NCc2ccccn2)nc1 | inactive |
| CCCCn1c(Nc2ccc(OC)cc2)nc2ccccc21 | inactive |
| Cc1[nH]n(-c2cccc3ccccc23)c(=O)c1/C=N/c1sc2c(c1C#N)CCC2 | inactive |
| S=C1NCN(CCc2ccccc2)CN1Cc1ccccc1 | inactive |

Reference: PubChem BioAssay AID720526 (National Center for Advancing Translational Sciences (NCATS), 2013)
